Sampled rows, rich in hits. Any-hit rate of the full collection: about 19%.
HT1080 IDH1KD tx – toxicity to HT-1080 IDH1 knockdown cells (counter line). HT-1080 IDH1 knockdown viability, ATP luminescence, 48 h. Potency, µM (series often up to 46.1 µM), for inactives: at the highest dose activity, negative = toxicity, usual class: cytotoxic. hit rate 2% among 360,000. AID 686971;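 also: potency is read from the fitted curve at half-maximal effect; 0% = DMSO wells and -100% = cell-free medium wells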
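CellTiter-Glo luminescence after 48 h compound exposure at 37 degrees C of IDH1-knockdown HT-1080 cells in 5% FBS RPMI. %Activity scaled between DMSO wells and cell-free media wells, with curves fitted and assigned curve classes.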
HT1080NT lethal – kills 2HG-producing HT-1080-NT fibrosarcoma cells | HT-1080-NT fibrosarcoma viability, CellTiter-Glo ATP luminescence, 48 h | Potency, µM (highest dose often 46.1 µM), for the others: at the highest dose activity, negative = less viability, most hits filed as cytotoxic | hit rate 1.6% among 360,000 | AID 686970;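 also: NT is the 2HG producing partner of a matched IDH1 knockdown line; potency is read from the fitted curve at half-maximal effect; 0% = DMSO-treated cells and -100% = media-only wells without cells; nearly all actives have a fitted effect of over 55% in size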
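Fibrosarcoma NT cells, 750 per well in 5% FBS RPMI, were exposed to compound for 48 hours. Viability: CellTiter-Glo luminescence.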
IL-1B inflam inh – blocks inflammasome-driven IL-1 beta release; THP-1 LPS/ATP IL-1B secretion, AlphaLISA, 16 h; active compounds read low; activity change, % at 57.5 µM; hit rate 4.7% among 360,000; in the data active = activity change below about -50%; inconclusive = mostly about -30% to -49%
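THP-1 cells pretreated 1 hr with compounds (up to 57.5 uM final), then stimulated with LPS (250 ng/mL final) plus ATP (1.25 mM final); secreted IL-1B measured by AlphaLISA after 16 hr, decreased signal indicating inhibition.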
TDP1 cell CPT – DT40-hTDP1 cell growth loss with CPT; Potency, µM (top dose mostly 46.2 µM), without a hit: at the top dose activity change, negative = growth inhibition, actives largely listed as inhibitors; chicken DT40 Tdp1-/-;hTDP1 cells + 20 nM CPT, ATP luminescence, 48 h; hit rate 12% among 420,000; also: potency is read from the fitted curve at half-maximal effect; nearly all actives have a fitted effect of over 55% in size
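Chicken DT40 Tdp1-/- cells stably complemented with human TDP1 were seeded at 400 cells/well in medium containing 20 nM camptothecin, exposed to pin-transferred compounds, and grown at 37 °C for at least 48 hr. Viability was read as ATP luminescence.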
uPA surface inh – inhibitors of cell surface uPA generation | AID 540303 | Potency, µM (top dose mostly 38.3 µM), without a hit: at the highest dose activity change, negative = inhibition, actives largely listed as inhibitors | cell surface uPA generation assay, qHTS | hit rate 0.31% among 330,000; active = well fitted inhibition curve with a large enough effect; inconclusive = small, poorly fitted or top-dose-only effect; inactive = no such curve, though single readings can be large or run the other way; tested in mouse RAW 264.7 cells; also: potency is read from the fitted curve at half-maximal effect; nearly all actives have a fitted effect of over 55% in size
DT40 TDP1 no CPT – qHTS for Inhibitors of human tyrosyl-DNA phosphodiesterase 1 (TDP1): qHTS in cells in absence of CPT; DT40 Tdp1-/- hTDP1 cells, no CPT, ATP luminescence, 48 h; Potency, µM (titrated, usually from 46.2 µM), for the others: top-dose activity change, negative = growth inhibition, actives largely listed as inhibitors; hit rate 15% among 420,000; also: potency is read from the fitted curve at half-maximal effect; nearly all actives have a fitted effect of over 55% in size
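DT40 Tdp1-/-;hTDP1 cells, no CPT (DMSO vehicle only), 400 cells/well; compounds pin-transferred; ≥48 hr, 37 °C; CellTiter-Glo 30 min RT dark, luminescence read.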
The depositor's hits bear a star; ? = inconclusive; / = no result shown; [ ] = remark or other dose. Unless noted, calls follow the shape of the dose curve; as a rule, active = well fitted curve in the direction sought with a large enough effect; inconclusive = small, poorly fitted or top-dose-only effect, or another doubt; inactive = no such curve, though single readings can be large; an effect the other way counts as inactive or inconclusive. Unless noted, % is scaled to controls: 0 for no effect and ±100 for the full control effect.

SMILES	HT1080 IDH1KD tx	HT1080NT lethal	IL-1B inflam inh	TDP1 cell CPT	uPA surface inh	DT40 TDP1 no CPT
O=C(Nc1ccc(N2CCCC2)cc1)c1ccc(Br)o1	12%	6%	-12	?	-16%	?
CSCC[C@@H](C(=O)NCCCCCCCCCCC(=O)N1CCN(C(=O)OC(C)(C)C)CC1)n1cc(CCO)nn1	0%	?	-6	21µM*	-1%	15µM*
COC(=O)c1ccc(NC(=O)CSc2ccc(-c3sc(-c4ccccc4)nc3C)nn2)cc1	/	/	/	?	/	12µM*
CC(=O)c1c(Cl)nc2ccc(Br)cc2c1-c1ccccc1	-3%	-1%	27	-21%	?	?
CCCCC[C@@H](C)N1C[C@@H](COCc2ccccc2)Oc2cc(N3CC[C@H](O)C3)ccc2S1(=O)=O	?	?	-3	?	/	16µM*
O=C(NCC(c1cccs1)S(=O)(=O)c1cccs1)c1ccc(Cl)cc1 (stereo not drawn)	/	/	/	?	/	18µM*
COc1ccc(CCNC(=O)c2ccc3nc(N4CCCCC4)sc3c2)cc1OC	-12%	0%	32	18µM*	?	21µM*
CC(=O)c1ccc(NC(=O)C2=CC(c3cccs3)=NS(=O)(=O)N2C)cc1	-2%	0%	-11	?	0%	16µM*
COc1ccc(OC)c(CNC(=O)CCc2c(C)nc3c(c2C)c(=O)n(C)c(=O)n3C)c1	/	/	/	-23%	/	?
CCn1cc(C(=O)O)c(=O)c2cc(F)c(N3CCN(S(=O)(=O)c4ccc(NC(=O)OC)cc4)CC3)cc21	0%	-24%	25	18µM*	1%	18µM*
Cc1c(C(N)=O)sc2nc(-c3ccccc3)cn12	13%	17%	0	-3%	-3%	-7%
COC(=O)c1ccccc1NC(=O)c1cc(C)nc2c1c(C)nn2-c1ccc(C)cc1	/	/	/	0%	/	-5%
O=C(NNC(=S)NC(=O)C12CC3CC(CC(C3)C1)C2)c1ccncc1	7.9µM*	13µM*	46	?	-26%	?
COC(=O)C1(CC2CC(c3ccc(Cl)cc3)=NO2)CCN(C(=O)OC(C)(C)C)CC1 (stereo not drawn)	-1%	1%	-1	26µM*	-5%	21µM*
Cc1ccc(Nc2nc3ccccc3c3nnc(C)n23)c(C)c1	/	/	/	12µM*	/	8.2µM*
CC(C)C[C@@H](CN)NC(=O)c1nc[nH]c1C(=O)N[C@@H](CC(=O)O)C(=O)CNC[C@H](C)NC(=O)c1nc[nH]c1C(=O)N[C@@H](CC(=O)O)C(=O)O	1%	0%	7	-22%	-6%	-1%
NC1=NC(c2ccccc2C(F)(F)F)N(c2ccc(F)c(Cl)c2)C(N)=N1 (stereo not drawn)	-13%	-6%	0	21µM*	-6%	4.1µM*
COc1ccc(C(=O)c2sc3nc(-c4ccc(C)cc4)cc(C(F)(F)F)c3c2N)cc1	/	/	/	-29%	/	-20%
CCc1ccc(NC(=O)C2CCC(CNS(=O)(=O)c3cccs3)CC2)cc1 (stereo not drawn)	/	/	/	-5%	/	?
CN1CCN(C(=O)C23CC4CC(C2)CC(c2ccccc2)(C4)C3)CC1	0%	-25%	-53*	?	-2%	?
O=[N+]([O-])c1ccc(S(=O)(=O)Nc2ccc3c(c2)OCCO3)cc1	-4%	-10%	13	?	0%	16µM*
COc1ccc(N(CC(=O)N2c3ccccc3CC2C)S(=O)(=O)c2c(C)nn(C)c2C)cc1 (stereo not drawn)	-11%	-14%	17	?	10%	18µM*
Cc1cc(C)cc(NC(=O)c2cccc(C(=O)Nc3cc(C)cc(C)c3)c2)c1	/	/	/	?	/	-28%
CCCC(=O)NC(c1ccc(Cl)cc1Cl)c1ccc2cccnc2c1O (stereo not drawn)	8.2µM*	?	124	4.1µM*	-14%	4.6µM*
COc1ccccc1CNC(=O)COc1cc2c(c3oc(=O)cc(C)c13)CCC(C)(C)O2	-14%	-1%	-61*	23µM*	-5%	23µM*
SMILES	HT1080 IDH1KD tx	HT1080NT lethal	IL-1B inflam inh	TDP1 cell CPT	uPA surface inh	DT40 TDP1 no CPT
O=C(CCCN1C(=O)/C(=C\c2ccccc2)SC1=S)Nc1cccc(C(=O)O)c1	-3%	0%	-2	3%	0%	-18%
CCOC(=O)c1c(NC(=O)c2ccc(S(=O)(=O)N(C)C3CCCCC3)cc2)sc2c1CCN(C(C)C)C2	/	/	/	12µM*	/	7.3µM*
O=S1(=O)CC(N2CCCCC2)CN1Cc1cn(Cc2ccc(C(F)(F)F)cc2)nn1 (stereo not drawn)	4%	5%	5	-7%	/	-22%
Cc1ccc(O)c(C(=O)CC(=O)c2cccc(F)c2)c1	?	?	0	2.3µM*	-1%	2.6µM*
O=C(NCCc1ccccc1)C1CCC(=O)N(CCCN2CCCC2=O)C1 (stereo not drawn)	4%	-1%	3	-11%	12%	23%
COc1ccc(S(=O)(=O)N2CCC3(CC2)OCCN3S(=O)(=O)c2c(C)cc(C)cc2C)cc1	-11%	-2%	-5	13µM*	13%	8.2µM*
Cc1cc(C)n(CC(=O)N/N=C/c2cc([N+](=O)[O-])ccc2O)n1	?	?	101	21µM*	-11%	15µM*
CCOc1cccc2sc(N(CCN(CC)CC)C(=O)c3ccc(S(=O)(=O)N4CCCC4)cc3)nc12	-6%	-5%	-5	?	6%	?
Cc1nc2cnc(N3CCOCC3)nc2n(C[C@H]2CCCO2)c1=O	/	/	/	-5%	/	9%
CCOC(=O)N/N=C/c1cn(CCCOc2ccccc2)c2ccccc12	-28%	-22%	-29	?	0%	?
Cc1cc(C)nc(/N=C(\N)Nc2ccccc2-c2ccccc2)n1	?	?	-98*	16µM*	-6%	12µM*
CCC(C)[C@H](NS(=O)(=O)c1ccc(C)cc1)C(=O)N1CCC(C(=O)N[C@@H](Cc2ccccc2)C(=O)O)CC1 (stereo partly drawn)	2%	5%	18	?	-3%	10%
O=C(NC(=S)Nc1ccc(S(=O)(=O)N2CCCCC2)cc1)c1ccc(Cl)cc1	-4%	-11%	9	16µM*	-1%	10µM*
CC(C)c1ccc(NC(=O)C2CCC(CNC(=O)[C@@H]3Cc4ccccc4CN3)CC2)cc1 (stereo partly drawn)	?	?	44	?	-10%	?
COc1ccc(C(=O)C2CCCN(Cc3cccn3-c3cccnc3)C2)cc1OC (stereo not drawn)	1%	3%	0	16µM*	-2%	15µM*
Cc1nc2ccccn2c1C(=O)CSc1ccc(Cl)cc1Cl	4%	-5%	20	?	2%	18µM*

Source: PubChem
